Results from PubChem BioAssay (Tox21).
Where “and” joins values, the source holds several entries; their conditions need not be identical. Equal values may be shown once. Records with an inconclusive call do not appear. Calls of active or inactive are those of the source. Unless noted, calls follow the shape of the dose curve; as a rule, active = well fitted curve in the direction sought with a large enough effect in the repeat runs; inconclusive = weak or mixed curves; inactive = no such curve, though single readings can be large; an effect the other way counts as inactive or inconclusive.

Tests used:
[1] = qHTS assay to identify small molecule antagonists of the glucocorticoid receptor (GR) signaling pathway - cell viability counter screen (AID 720693); also: nearly all actives have a fitted effect of over 55% in size; also: potency is read from the fitted curve at half-maximal effect
[2] = qHTS assay for identifying genotoxic compounds that show differential cytotoxicity against isogenic chicken DT40 cell lines with known DNA damage response pathways - wild type cell line (AID 743012); also: nearly all actives have a fitted effect of over 60% in size; also: potency is read from the fitted curve at half-maximal effect
Outline: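 CellTiter-Glo luminescence readout of viability in wild type DT40 cells after 40 h compound exposure at 37 C/5% CO2; 300 cells/well; reagent incubated 30 min at room temperature before reading.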

[3] = qHTS assay for identifying genotoxic compounds that show differential cytotoxicity against isogenic chicken DT40 cell lines with known DNA damage response pathways - Rev3 mutant cell line (AID 743014); also: nearly all actives have a fitted effect of over 55% in size; also: potency is read from the fitted curve at half-maximal effect
[4] = qHTS assay for identifying genotoxic compounds that show differential cytotoxicity against isogenic chicken DT40 cell lines with known DNA damage response pathways - Rad54/Ku70 mutant cell line (AID 743015); also: nearly all actives have a fitted effect of over 60% in size; also: potency is read from the fitted curve at half-maximal effect
[5] = target: Androgen receptor (Homo sapiens) (UniProt P10275); assay: qHTS assay to identify small molecule agonists of the androgen receptor (AR) signaling pathway (AID 743036; active = well fitted activation curve with a large enough effect in the signal ratio in the repeat runs, with a control signal flat, not every such curve was filed as active; the % refers to the signal ratio)
Chain of Androgen receptor (Homo sapiens) (P10275 whole entry, looked up): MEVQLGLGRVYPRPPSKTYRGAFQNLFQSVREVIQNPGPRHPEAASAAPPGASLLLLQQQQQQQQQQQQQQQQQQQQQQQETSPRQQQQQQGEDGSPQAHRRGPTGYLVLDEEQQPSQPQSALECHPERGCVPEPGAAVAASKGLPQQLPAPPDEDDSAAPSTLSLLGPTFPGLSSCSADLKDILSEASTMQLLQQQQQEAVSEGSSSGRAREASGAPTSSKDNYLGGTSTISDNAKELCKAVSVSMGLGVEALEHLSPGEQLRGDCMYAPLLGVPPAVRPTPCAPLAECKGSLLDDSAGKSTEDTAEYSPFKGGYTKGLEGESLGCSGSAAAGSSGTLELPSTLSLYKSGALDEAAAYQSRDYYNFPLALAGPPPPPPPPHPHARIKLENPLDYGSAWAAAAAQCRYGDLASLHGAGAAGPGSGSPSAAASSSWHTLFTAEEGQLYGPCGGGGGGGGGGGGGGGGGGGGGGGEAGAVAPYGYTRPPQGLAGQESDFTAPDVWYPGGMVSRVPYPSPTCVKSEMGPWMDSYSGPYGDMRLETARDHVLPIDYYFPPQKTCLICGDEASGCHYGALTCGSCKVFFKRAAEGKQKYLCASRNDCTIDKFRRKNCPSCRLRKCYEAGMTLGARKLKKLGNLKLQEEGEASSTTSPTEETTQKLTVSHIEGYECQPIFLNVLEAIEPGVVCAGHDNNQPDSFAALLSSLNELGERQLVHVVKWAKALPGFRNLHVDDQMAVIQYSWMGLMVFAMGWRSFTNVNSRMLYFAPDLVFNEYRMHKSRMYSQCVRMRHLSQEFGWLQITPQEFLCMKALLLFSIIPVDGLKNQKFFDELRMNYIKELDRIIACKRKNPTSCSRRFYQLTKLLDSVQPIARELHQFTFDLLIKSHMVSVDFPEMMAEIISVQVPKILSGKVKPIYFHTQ
Outline: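 AR-bla HEK293 cells, 2,000/well; 4 h preincubation 37C/5% CO2; compound (DMSO) 16 h at 37C; LiveBLAzer B/G FRET substrate 2 h RT; fluorescence intensity read-out.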

[6] = target: Androgen receptor (Homo sapiens) (UniProt P10275); assay: qHTS assay to identify small molecule agonists of the androgen receptor (AR) signaling pathway using the MDA cell line (AID 743040; also: nearly all actives have a fitted effect of over 20% in size)
Outline: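 Testing was done with the MDA-kb2 AR-luc line, a human breast carcinoma stably transfected with MMTV-luciferase containing AR and GR response elements. Cells were exposed 16 h at 37C before ONE-Glo luminescence detection.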

[7] = qHTS assay to identify small molecule antagonists of the androgen receptor (AR) signaling pathway using the MDA cell line - cell viability counter screen (AID 743041; also: nearly all actives have a fitted effect of over 45% in size; also: potency is read from the fitted curve at half-maximal effect)
Outline: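 Compound exposure lasted 16 h at 37C in MDA-kb2 AR-luc cells stimulated with R1881. Protease-based CellTiter-Fluor reagent was applied for the final 30 min and fluorescence measured.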

[8] = target: Androgen receptor (Homo sapiens) (UniProt P10275); assay: qHTS assay to identify small molecule antagonists of the androgen receptor (AR) signaling pathway using the MDA cell line (AID 743042; also: nearly all actives have a fitted effect of over 55% in size; also: potency is read from the fitted curve at half-maximal effect)
Outline: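 MDA-kb2 breast carcinoma cells carrying MMTV-luciferase (AR/GR responsive) were co-treated with compounds and the agonist R1881 for 16 h at 37C. Inhibition read as ONE-Glo luminescence; CellTiter-Fluor fluorescence measured in parallel for cytotoxicity.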

[9] = target: Androgen receptor (Homo sapiens) (UniProt P10275); assay: qHTS assay to identify small molecule antagonists of the androgen receptor (AR) signaling pathway (AID 743035; active = well fitted inhibition curve with a large enough effect in the signal ratio in the repeat runs, not every such curve was filed as active; the % refers to the signal ratio; also: potency is read from the fitted curve at half-maximal effect)
Outline: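 AR-bla HEK293 reporter cells; 4 h settle at 37C/5% CO2; compound + R1881 agonist, 16 h at 37C; LiveBLAzer B/G FRET substrate 2 h RT; fluorescence intensity read. qHTS format.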

[10] = qHTS assay to identify small molecule antagonists of the androgen receptor (AR) signaling pathway - cell viability counter screen (AID 743033; also: nearly all actives have a fitted effect of over 45% in size)

Measured: Potency

NC(=S)N=Nc1ccc(NN=C(N)N)cc1
inactive: [1] | [5] | [6]
active: [2] 2.66 µM | [3] 5.96 µM | [4] 5.31 µM | [7] 26.6 µM | [8] 29.8 µM

CCN(CC)CCOCCOC(=O)C(CC)(CC)c1ccccc1
active: [2] 3.35 µM | [3] 1.88 µM | [4] 4.73 µM
inactive: [1] | [7]

CCC(=O)OCC(=O)[C@@]1(OC(=O)CC)[C@H](C)C[C@H]2[C@@H]3CCC4=CC(=O)C=C[C@]4(C)[C@@]3(F)[C@@H](O)C[C@@]21C
active: [2] 23.7 µM | [3] 29.8 µM | [4] 26.6 µM
inactive: [1] | [7]

COc1ccc(C[C@H](N)C(=O)N[C@H]2[C@@H](O)[C@H](n3cnc4c(N(C)C)ncnc43)O[C@@H]2CO)cc1
active: [1] 4.77 µM | [2] 0.841 µM | [3] 0.75 µM | [7] 7.5 µM
inactive: [4]

O=C(O)c1cccc(/C=C2/C[C@@H]3[C@@H](/C=C/[C@@H](O)C4CCCCC4)[C@H](O)C[C@@H]3O2)c1
not listed: [5] | [10]
inactive: all other assays above

CN(C)c1ccc(C(=C2C=CC(=[N+](C)C)C=C2)c2c(O)c(S(=O)(=O)[O-])cc3cc(S(=O)(=O)O)ccc23)cc1
active: [2] 11.9 µM | [3] 10.6 µM | [4] 13.3 µM | [8] 11.9 µM
inactive: [1] | [9] | [5] | [6]

N#Cc1ccc2c(c1)N(CCCN1CCC(O)CC1)c1ccccc1S2
active: [2] 18.8 µM | [3] 26.6 µM | [4] 21.1 µM
inactive: [1] | [6]

COC(=O)[C@H]1[C@H]2C[C@@H]3c4[nH]c5ccccc5c4CCN3C[C@H]2C[C@@H](OC(=O)c2cc(OC)c(OC)c(OC)c2)[C@@H]1OC
active: [2] 1.06 µM and 11.9 µM | [3] 1.68 µM and 21.1 µM | [4] 1.68 µM and 26.6 µM
inactive: [1] | [7]

Cc1cc(O)c2c(c1)O[C@@]1(C)CC[C@H]3C(C)(C)CCCC34CO[C@@H]2[C@H]41 (some centres not stated)
inactive: [5] | [6]
active: [1] 23.9 µM | [2] 13.3 µM | [3] 10.6 µM | [4] 13.3 µM | [9] 23.9 µM

CO[C@H]1C=CO[C@@]2(C)Oc3c(C)c(O)c4c(O)c(c5c(nc6cc(C)ccn65)c4c3C2=O)NC(=O)/C(C)=C\C=C[C@H](C)[C@H](O)[C@@H](C)[C@@H](O)[C@@H](C)[C@H](OC(C)=O)[C@@H]1C
active: [2] 26.6 µM | [3] 23.7 µM | [4] 29.8 µM
inactive: [1] | [7]

CN(C)CCCN1c2ccccc2C(C)(C)c2ccccc21
inactive: [1] | [9] | [6] | [8]
active: [2] 18.8 µM | [3] 26.6 µM | [4] 21.1 µM

Cc1cc(-c2ccc(N=Nc3c(S(=O)(=O)O)cc4cc(S(=O)(=O)O)cc(N)c4c3O)c(C)c2)ccc1N=Nc1c(S(=O)(=O)O)cc2cc(S(=O)(=O)O)cc(N)c2c1O
active: [2] 9.44 µM | [3] 7.5 µM | [4] 10.6 µM | [7] 13.3 µM
inactive: [1]

CCC(=O)OCC(=O)[C@@]1(OC(=O)CC)[C@@H](C)C[C@H]2[C@@H]3CCC4=CC(=O)C=C[C@]4(C)[C@@]3(F)[C@@H](O)C[C@@]21C
inactive: [1] | [7]
active: [2] 13.3 µM | [3] 29.8 µM | [4] 23.7 µM

Cn1cc(NC(=O)c2cc(NC(=O)c3cc(NC=O)cn3C)cn2C)cc1C(=O)NCCC(=N)N
inactive: [1] | [2] | [3] | [4] | [10] | [7]

CO/N=C(\C(=O)N[C@@H]1C(=O)N2C(C(=O)O)=C(CSC(=O)c3ccco3)CS[C@H]12)c1csc(N)n1
not listed: [10]
inactive: all other assays above

CCOc1ccc(N=C(C)Nc2ccc(OCC)cc2)cc1
active: [2] 23.7 µM | [3] 23.7 µM | [4] 23.7 µM
inactive: [1] | [7]

CCN(CC)Cc1cc(Nc2ccnc3cc(Cl)ccc23)ccc1O
active: [2] 7.17 µM | [3] 7.17 µM | [4] 8.04 µM
inactive: [1] | [6] | [8]

O=C1C(=O)c2ncccc2-c2cccnc21
active: [2] 5.96 µM | [3] 8.41 µM | [4] 4.22 µM | [9] 23.9 µM
inactive: [1] | [6] | [7] | [8]

C=C1CC[C@@H]2[C@](C)(CO)[C@H](O)CC[C@@]2(C)[C@@H]1C/C=C1/C(=O)OC[C@H]1O
inactive: [1] | [5] | [6] | [7]
active: [2] 5.96 µM | [3] 8.41 µM | [4] 5.96 µM

CCN(CC)CCOc1ccc2nc(N(C)C)sc2c1
active: [2] 1.19 µM | [3] 1.68 µM | [4] 2.11 µM
inactive: [1] | [10] | [7]

CC1(C)S[C@@H]2[C@H](NC(=O)C(N)c3ccccc3)C(=O)N2[C@H]1C(=O)OC1OC(=O)c2ccccc21 (some centres not stated)
inactive: [1] | [2] | [3] | [4] | [7]

CN[C@@H]1[C@@H](O)[C@@H](O[C@@H]2[C@@H](O)[C@H](O[C@H]3O[C@H](CN)[C@@H](O)[C@H](O)[C@H]3O)[C@@H](N)C[C@H]2NC(=O)C(O)CN)OC[C@]1(C)O (some centres not stated)
inactive: [1] | [2] | [3] | [4] | [10] | [7]

CCCCCCCCCCCCCCCCCCCCCC(=O)Nc1ccn([C@@H]2O[C@H](CO)[C@@H](O)[C@@H]2O)c(=O)n1
active: [2] 18.8 µM | [3] 23.7 µM | [4] 26.6 µM
inactive: [1] | [6] | [7] | [8]

CCCCCc1ccc(C)cc1O
not listed: [9] | [10]
inactive: all other assays above

COc1ccc(C2(C#N)CCC(C(=O)O)CC2)cc1OC1CCCC1 (configuration not stated)
inactive: [1] | [2] | [3] | [4] | [7]

CCCCCCCCCCCCCCCC(=O)OCC(COC(=O)CCCCCCCCCCCCCCC)OC(=O)CCCCCCCCCCCCCCC
inactive: [1] | [2] | [3] | [4] | [7]

C[C@H](CCCC(C)(C)O)[C@H]1CC[C@H]2[C@@H]3CC=C4C[C@@H](O)CC[C@]4(C)[C@H]3CC[C@]12C
inactive: [1] | [6] | [7] | [8]
active: [2] 1.68 µM | [3] 0.211 µM | [4] 10.6 µM

CC1(S(=O)(=O)O)CC(=O)c2ccccc2C1=O (configuration not stated)
active: [2] 9.44 µM | [3] 11.9 µM | [4] 11.9 µM | [8] 29.8 µM
inactive: [1] | [6]

COc1cc(-c2ccc(-[n+]3nc(-c4ccccc4)nn3-c3ccc([N+](=O)[O-])cc3)c(OC)c2)ccc1-[n+]1nc(-c2ccccc2)nn1-c1ccc([N+](=O)[O-])cc1
active: [1] 19 µM | [2] 5.96 µM | [3] 7.5 µM | [4] 5.31 µM | [8] 29.8 µM
inactive: [6]

[O]=[Bi][O][Bi]=[O]
not listed: [5] | [10]
inactive: all other assays above

Cc1ncc(COP(=O)(O)O)c(CN)c1O
inactive: [1] | [2] | [4] | [10]

CNC(C)CCC=C(C)C (configuration not stated)
inactive: [1] | [10] | [7]
active: [2] 23.7 µM | [3] 29.8 µM

CN[C@H]1CCc2cc(OC)c(OC)c(OC)c2-c2ccc(OC)c(=O)cc21
active: [2] 0.0473 µM | [4] 0.0531 µM | [9] 0.0601 µM
not listed: [3] | [5]
inactive: all other assays above

C[N+]1(C)CCN(CC(O)(c2ccccc2)C2CCCCC2)CC1 (configuration not stated)
not listed: [3]
inactive: all other assays above

O=c1oc2cc(O)ccc2s1
inactive: [1] | [2] | [4] | [10]

CC(=O)[C@]1(O)Cc2c(O)c3c(c(O)c2[C@@H](O[C@H]2C[C@H](N)[C@H](O)[C@H](C)O2)C1)C(=O)c1c(O)cccc1C3=O
active: [1] 3.01 µM | [2] 18.8 nM and 21.1 nM | [3] 0.0188 µM | [7] 11.9 µM

C[C@]12C=CC(=O)N[C@@H]1CC[C@@H]1[C@@H]2CC[C@]2(C)[C@@H](C(=O)Nc3cc(C(F)(F)F)ccc3C(F)(F)F)CC[C@@H]12
inactive: [1] | [10]
active: [2] 4.22 µM | [4] 2.66 µM

CC(CN1c2ccccc2Sc2ccc(S(=O)(=O)N(C)C)cc21)N(C)C (configuration not stated)
active: [2] 11.9 µM | [4] 18.8 µM
not listed: [3]
inactive: all other assays above

CC(=O)c1ccc2c(c1)N(CCCN1CCN(CCO)CC1)c1ccccc1S2
active: [2] 13.3 µM | [3] 26.6 µM | [4] 21.1 µM
inactive: [1] | [7]

CC1(C)S[C@@H]2[C@H](NC(=O)C(C(=O)Oc3ccc4c(c3)CCC4)c3ccccc3)C(=O)N2[C@H]1C(=O)O (some centres not stated)
not listed: [3] | [5]
inactive: all other assays above

C[C@]12CCC(=O)C[C@@H]1CC[C@@H]1[C@@H]2CC[C@]2(C)C=CC[C@@H]12
inactive: [1] | [2] | [3] | [10] | [7]

CC[C@H]1NC(=O)[C@@H](NC(=O)c2ncccc2O)[C@@H](C)OC(=O)[C@H](c2ccccc2)NC(=O)[C@@H]2CC(=O)CCN2C(=O)[C@H](Cc2ccccc2)N(C)C(=O)[C@@H]2CCCN2C1=O
not listed: [3]
inactive: all other assays above
